Sampled rows, rich in hits. Any-hit rate of the full collection: about 2.8%.
Shn3 inh set2 – reduces Shn3 3'UTR luciferase signal in osteoblasts. inhibition, % at 12.5 µM. hit rate 0.52% among 360,000. Clone20 osteoblast Shn3 3'UTR firefly luciferase, 24 h;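 active = mean inhibition of at least 75% with every replicate also reaching 75%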
CF NFkB block – cystic fibrosis NF-kB activation inhibition; hit rate 0.86% among 360,000; KKLEB NF-kB-GFP reporter, PAF-induced, GFP fluorescence overnight; inhibition, % at 5 µM; AID 588850;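 active = at least 50% inhibition at 5 µM, scaled per plate between neutral and stimulator controls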;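 note: PAF is a Pseudomonas aeruginosa culture filtrate used as stimulus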
TRPM1 prom inh – reduces MITF-dependent TRPM1 promoter luciferase signal | SK-MEL-5 TRPM1 promoter luciferase, 24 h | inhibition, % at 12.5 µM | hit rate 0.83% among 330,000 | AID 488899;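 active = mean inhibition across replicates of 60% or more, whatever share of single replicates reaches that level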
KKLEB tox – reduces viability of KKLEB cystic fibrosis airway cells. KKLEB CF airway cells viability, ATPlite luminescence, overnight; hits give low values; cells stimulated with P. aeruginosa culture filtrate. activity change (cytotoxicity), % at 5 µM. hit rate 0.36% among 360,000;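 active = corrected activity change at or below -50% at 5 µM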
Peg3 prom inh – reduces Peg3 promoter-driven luciferase expression in HeLa; HeLa PEG-Prom luciferase reporter, luminescence, overnight; inhibition, % at 20 µM; hit rate 1.7% among 360,000;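 active = inhibition of at least 50% at 20 µM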
HIF-2a inh – inhibitors of HIF-2a; hit rate 0.72% among 360,000; inhibition, % at 18.8 µM; AID 624352; 786-0 RCC cells HIF-2a reporter, luciferase luminescence, overnight;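 active = inhibition of the luminescence signal of 40% or more relative to plate controls, in a single-dose primary screen at 18.75 µM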
Each line names hits and unclear results; the compound was inactive in the other large screens.

CC(C)(C)c1nn(-c2ccccc2)c2[nH]c(=O)c(CNCc3ccco3)cc12	TRPM1 prom inh 67
CC(=O)Cn1nnc2sc(-c3ccccc3)cc2c1=O	none
Cn1ncc2c(N3CCN(c4ccc(Cl)c(Cl)c4)CC3)ncnc21	Peg3 prom inh 100
C/C(=N\NC(=O)c1cccc2ccccc12)c1ccccn1	Shn3 inh set2 90, TRPM1 prom inh 76
COc1ccc2nc(C)cc(N/N=C/c3cccc(OC)c3O)c2c1	TRPM1 prom inh 82, Peg3 prom inh 111
CC(C)c1ccc(S(=O)(=O)c2cc3cc(Br)ccc3oc2=O)cc1	Peg3 prom inh 88
Cc1ccc(S(=O)(=O)NC(=O)C2(C)CCN2C(=O)C2CC2)cc1 (stereo not given)	none (no result: TRPM1 prom inh)
CCC(=O)NC(C)c1cc(Cl)c2cccnc2c1O (stereo not given)	Shn3 inh set2 91.1
O=C1/C(=C/c2ccc(N3CCOCC3)o2)SC(=Nc2ccccc2)N1CCc1c[nH]c2ccccc12	Shn3 inh set2 97, KKLEB tox -51, Peg3 prom inh 102, HIF-2a inh 93
CCOC(=O)N1CCN(C(=O)c2ccc(SC)cc2OC)CC1	none
COC(CNC(=O)CCc1c(C)nc2c(c(C)nn2-c2ccc(C)cc2)c1C)OC	none
CN1C(=O)/C(=C\c2ccccc2F)Sc2ccc(C(=O)NC3CCN(Cc4ccccc4)CC3)cc21	Peg3 prom inh 58.3
COc1ccccc1-c1cc(C(F)(F)F)nc(N2CCCCC2)n1	none
Cc1ccc(C)c(C(=O)N(C)CC(=O)Nc2ccccc2C(F)(F)F)c1	none (no result: TRPM1 prom inh)
Cc1cccc(C(=O)N[C@H](C(=O)Nc2nnc(C3CC3)s2)C(C)C)c1	none
O=C(Nc1ccncc1)Nc1cccc(C(F)(F)F)c1	none
Clc1ccc2c(NNc3ccccc3Cl)ccnc2c1	none
c1ccc(-c2nnsc2-c2ccccc2)cc1	none
CCCCC[C@H]1CN(CCCC)C(=O)[C@@H]1CC(=O)NCc1ccccc1	none
NC(=O)NC(CC(=O)N1CCc2ccccc2C1)c1ccc(Cl)cc1 (stereo not given)	none
COc1ccc(NC(=O)N(C)[C@H]2C[C@H]3c4[nH]c5ccc(-c6ccc(OC)cc6)cc5c4CCN3C[C@H]2[C@H](C)O)cc1	Peg3 prom inh 98 (no result: TRPM1 prom inh)
CN(CCC#N)S(=O)(=O)c1cc2c3c(c1)CCN3C(=O)CC2	none
C=CC(=O)Nc1cccc(Nc2nc(N[C@H]3CC[C@H](N(C)C)CC3)nc3c2ncn3C(C)C)c1	CF NFkB block 85, TRPM1 prom inh 90, KKLEB tox -70, Peg3 prom inh 102, HIF-2a inh 71
Cc1cc(C)cc(NC(=O)C2CCN(S(=O)(=O)c3ccc4c(c3)NC(=O)C(C)S4)CC2)c1 (stereo not given)	none
O=C(O)c1cc2c([nH]c1=O)CCCC2	none
COc1ccccc1-c1nc(-c2ccccn2)no1	HIF-2a inh 43
O=C(O)c1ccc(N/N=C/c2cc(Br)cs2)cc1	none
COc1ccccc1C(=O)NCCC(=O)NNC(=O)c1ccccc1O	none
CCOC(=O)c1ccc(NC(=O)c2cc3c(C)nn(-c4ccccc4Cl)c3s2)s1	CF NFkB block 70, KKLEB tox -70
NC(=O)c1cc(N2C(=O)C=CC2=O)ccc1Cl	Shn3 inh set2 94.4
Cc1cc([N+](=O)[O-])nn1Cc1ccc(C(=O)N/N=C/c2ccc(F)cc2)cc1	none
Cc1onc(C(=O)Nc2ccc(OC(F)(F)F)cc2)c1[N+](=O)[O-]	none
O=C(O)c1cccc(NC(=O)C2CCCO2)c1 (stereo not given)	none
O=C(O)c1ccc(S(=O)(=O)/N=C2\C=C(Nc3ccccc3F)C(=O)c3ccccc32)cc1	Shn3 inh set2 inconclusive, CF NFkB block 102, KKLEB tox -70, Peg3 prom inh 104
CNC(=O)C[C@H]1C(=O)N(c2ccc(OC)cc2)C[C@@H]1C	none (no result: TRPM1 prom inh)
COc1cc(CNCCc2ccccc2)cc(Cl)c1OCc1ccccc1	Peg3 prom inh 90
CC(C)OP(=O)(Nc1cccc2ccccc12)OC(C)C	none
COc1ccc(/C=C2\SC(=S)N(CCC(=O)N3CCCCC3CCO)C2=O)cc1 (stereo not given)	HIF-2a inh 58
CCN(CC)C(=O)C1CCN(S(=O)(=O)c2ccc3oc4ccccc4c3c2)CC1	Shn3 inh set2 86

Bioassay records (PubChem BioAssay)
